Compounds without any hit were thinned out: in the full panel of roughly 83,000, 20% have a hit.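 Method: cells in 96-well plates; compound added at one concentration; 48 h incubation; percent growth measured; values under 10 scored active.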 Unmarked numbers belong to inactive results. Calls of active or inactive are those of the source.
Assays:
Assay in all cases: NCI-60 one-dose screen, 48 h (100 = growth as untreated, 0 = no growth, -100 = all killed)
Conditions in all cases: 10 µM unless noted
SR leukemia = test system: SR leukemia
RPMI-8226 leukemia = test system: RPMI-8226 leukemia
OVCAR-8 ovarian = test system: OVCAR-8 ovarian
OVCAR-5 ovarian = test system: OVCAR-5 ovarian
OVCAR-4 ovarian = test system: OVCAR-4 ovarian
SK-OV-3 ovarian = test system: SK-OV-3 ovarian
IGROV1 ovarian = test system: IGROV1 ovarian
OVCAR-3 ovarian = test system: OVCAR-3 ovarian
HS 578T breast = test system: HS 578T breast
NCI/ADR-RES ovarian = test system: NCI/ADR-RES ovarian
T-47D breast = test system: T-47D breast
BT-549 breast = test system: BT-549 breast
MDA-MB-435 melanoma = test system: MDA-MB-435 melanoma
SW-620 colon = test system: SW-620 colon
MCF7 breast = test system: MCF7 breast
HCT-116 colon = test system: HCT-116 colon
HCC-2998 colon = test system: HCC-2998 colon
KM12 colon = test system: KM12 colon

Row | Structure (SMILES) | growth (SR leukemia) | growth (RPMI-8226 leukemia) | growth (OVCAR-8 ovarian) | growth (OVCAR-5 ovarian) | growth (OVCAR-4 ovarian) | growth (SK-OV-3 ovarian) | growth (IGROV1 ovarian) | growth (OVCAR-3 ovarian) | growth (HS 578T breast) | growth (NCI/ADR-RES ovarian) | growth (T-47D breast) | growth (BT-549 breast) | growth (MDA-MB-435 melanoma) | growth (SW-620 colon) | growth (MCF7 breast) | growth (HCT-116 colon) | growth (HCC-2998 colon) | growth (KM12 colon)
1 | COc1cc(C)cc(-c2c(-c3cc(N4CC(O)C4)nc(-c4cccnc4)n3)cnn2C)c1 | 88.3% | 77.7% | 92.7% | 99.9% | 88.7% | 118% | 120% | 101% | 80.5% | 83.1% | 62.6% | 89.7% | 92% | 101% | 87.6% | 96.1% | 92.8% | 84.7%
2 | O=C(Nc1cccc2c1C(=O)c1cccc(NC(=O)c3ccc(C(=O)Nc4cccc5c4C(=O)c4cccc(NC(=O)c6ccccc6)c4C5=O)cc3)c1C2=O)c1ccccc1 | 9.04% (active) | 105% | 98.1% | 91.1% | 98.9% | 99.4% | 41.1% | 106% | 99.5% | 101% | 101% | 72.4% | 112% | 99.9% | 104% | 104% | 101% | 102%
3 | CC1=C(C(=O)c2ccccc2)C(c2ccc3c(c2)OCO3)NC(=S)N1 (stereo not drawn) | 6.28% (active) | 44% | 46.7% | 72.5% | 82.3% | 51.6% | 46.1% | 12.9% | 23.4% | 43.3% | 67.9% | 50.6% | -49.5% (active) | 24.2% | 22% | 20.1% | 62.2% | 20%
4 | CCCCCN(CCCCC)CC(O)c1c(Cl)ccc2ccccc12 (stereo not drawn) | 32.9% | 66.2% | 87.5% | 65.8% | 79.5% | 93.6% | 63% | 90.7% | 80% | 77.8% | 69% | 105% | 84.2% | 46.1% | 72.2% | 37.2% | 70.8% | 75.9%
5 | CCN=c1sc2c(n1NC(=O)c1cc3ccc1CCc1ccc(cc1)CC3)C(=O)c1ccccc1C2=O | -3.66% (active) | -33.6% (active) | -82.6% (active) | -77.4% (active) | -98.4% (active) | 62% | -39.8% (active) | -18.8% (active) | -8.98% (active) | -22.8% (active) | -19.8% (active) | -97.4% (active) | -97.1% (active) | -56.6% (active) | -63.1% (active) | -50.9% (active) | -37.9% (active) | -29.9% (active)
6 | C=C(C)[C@@H]1CC[C@]2(C(=O)NC(C)=O)CC[C@]3(C)[C@H](CC[C@@H]4[C@@]5(C)CCCNC(C)(C)[C@@H]5CC[C@]43C)[C@@H]12 | -24.5% (active) | -30.3% (active) | 17.5% | 67.9% | 33.9% | 68.6% | 20.4% | -34.3% (active) | 52.3% | 29.4% | 17.6% | 63.1% | -88.7% (active) | -50% (active) | -17.3% (active) | -69.7% (active) | -58.3% (active) | -2.16% (active)
7 | CC(C)(C)CC(C)(C)Nc1c(-c2c(O)c3ccccc3oc2=O)nc2sccn12 | 111% | 97.7% | 91% | 97.5% | 111% | 87.2% | 93.2% | 109% | 96.3% | 98.3% | 84.8% | 111% | 104% | 96.9% | 91.7% | 98.2% | 98.5% | 107%
8 | O=C1c2ccccc2-c2c1c1ccncc1c(=O)n2CCCn1ccnc1 | -16.2% (active) | 34.1% | 32.9% | 88.5% | 72.7% | 73.6% | 44.9% | 67.1% | 60.8% | 53.6% | 23.6% | 46.7% | 86.3% | 18.7% | 9.35% (active) | 5.31% (active) | 73.9% | 32.8%
9 | [2H]C([2H])([2H])Oc1ccc(/C=C/C(=O)/C=C(O)/C=C/c2ccc(OC([2H])([2H])[2H])c(OC([2H])([2H])[2H])c2)cc1OC([2H])([2H])[2H] | 18.6% | 6.79% (active) | 21.8% | 71.6% | 42.2% | 39% | 52.9% | 37.2% | 51.7% | 41.5% | 21.8% | 34.4% | 12.3% | 27.4% | 4.59% (active) | 5.1% (active) | 76.4% | 30.6%
10 | Cc1nc2ccccc2c(/C=C/c2ccc(Br)cc2)c1C(=O)/C=C/c1ccccc1 | 13.6% | -8.25% (active) | 2.21% (active) | -18% (active) | 12.5% | 49.4% | -7.6% (active) | -72.1% (active) | 25.9% | -2.99% (active) | 10.1% | 21.7% | -47.3% (active) | 2.35% (active) | 14% | -49.1% (active) | -41.4% (active) | 7.65% (active)
11 | C#C[C@]1(O)CC[C@H]2[C@@H]3CC=C4c5sc(-c6ccccc6)nc5CC[C@]4(C)[C@H]3CC[C@@]21C | 30.9% | -12.6% (active) | 101% | 85.6% | 106% | 111% | 95.8% | 106% | 62% | 94.4% | 92.7% | 86.2% | 93.6% | 89.9% | 51.2% | 78.2% | 97.4% | 78.9%
12 | COCCNC(=O)Cc1cc(-c2ccc(Cl)cc2)n(-c2ccccc2)c1C | 61.9% | 63% | 85.8% | 90% | 67.1% | 95% | 88.6% | 116% | 107% | 86.1% | 56.3% | 83.5% | 93.7% | 94.9% | 88.6% | 80.4% | 99.3% | 91.7%
13 | C#CCOc1cccc(-c2ncnc3cc(NC(=O)CCl)ccc23)c1 | -11.5% (active) | -38.1% (active) | -5.91% (active) | -47.3% (active) | -25.6% (active) | 51% | -54.2% (active) | -78.2% (active) | 17% | 1.21% (active) | -33.8% (active) | -27.8% (active) | -24.7% (active) | -58.6% (active) | 3.63% (active) | -74.1% (active) | 56.6% | 16.2%
14 | COc1cccc2cc(N(C)c3ncnc4ccccc34)ccc12 | 9.25% (active) | -18.3% (active) | 6.23% (active) | 54.3% | 34.7% | 33.9% | 14.4% | 6.13% (active) | 40.9% | 8.39% (active) | 59.1% | 32.3% | 16.6% | 20.5% | 6.28% (active) | 8.07% (active) | 21.2% | 5.11% (active)
15 | CCCCCCCCNC(=O)[C@@H](N)CSCOC(C)=O | 100% | 87.9% | 85.5% | 103% | 112% | 95.3% | 103% | 97.4% | 93.4% | 82.7% | 96.1% | 111% | 19.1% | 84.6% | 108% | 92.7% | 101% | 38.1%
16 | CCn1c2ccccc2c2cc(C(O)c3cccc4ncccc34)ccc21 (stereo not drawn) | 15.5% | -2.06% (active) | 20.8% | 48.7% | 45.4% | 69.1% | 19.1% | 1.86% (active) | 21.3% | -53.2% (active) | 59% | -8.94% (active) | 0.201% (active) | 26.8% | 15.5% | 0.739% (active) | -32.5% (active) | 8.55% (active)
